Bioassay records: PubChem, The Scripps Research Institute Molecular Screening Center
This is a sample that favours compounds with a hit; in the whole collection about 4.6% have one here.
hcDAF12 agonist = H. contortus DAF-12 nuclear receptor activators, primary screen, cell-based, luminescence, HEK293, lit1-tk-luc reporter; HEK293 hcDAF-12 lit1-tk-luc reporter; 0% DMSO, 100% Δ7-dafachronic acid; activation, % at 6.8 µM; 370,000 compounds, 1.4% hits;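 active means activation above the mean of all tested compounds plus 3 SD, cut at about 5.5% in these data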
DAX1 inh-1 = DAX1 (NR0B1) inhibitors on StAR promoter, primary screen, cell-based, luminescence, SF-1 (NR5A1), full-length DAX-1; AID 652010, 2013; HEK293T StAR-luciferase reporter, SF-1/DAX-1 repression relief; inhibition, % at 6.8 µM; 370,000 compounds, 1.1% hits;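 active means inhibition above the mean over all tested compounds plus 3 SD, cut at about 3.6% in these data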;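 further: higher inhibition means more luminescence from relief of DAX-1 repression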
ssDAF12 agonist = S. stercoralis DAF-12 nuclear receptor activators, primary screen, cell-based, luminescence, HEK293, GRIP1 co-expression, lit1-tk-luc; Nuclear hormone receptor DAF-12 (Strongyloides stercoralis); HEK293 ssDAF-12/GRIP1 lit1-tk-luc reporter; % of 3 µM dafachronic acid response; activation, % at 6.8 µM; 370,000 compounds, 1% hits; AID 652126, 2013;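 active means activation above the mean over all tested compounds plus 3 SD, cut at about 0.9% in these data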
Wee1 degr inh = Wee1 degradation inhibitors, primary screen, cell-based, HeLa, Wee1K328M-luciferase, luminescence; Wee1-like protein kinase (Homo sapiens), P30291; HeLa Luc-Wee1K328M stability; 100% = proteasome inhibitor MG132 effect; reporter increase, % at 5 µM; 220,000 compounds, 1.2% hits; AID 1321, 2008;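 active means activation above the mean of all tested compounds plus 3 SD, set per screening run, cut at about 8.8% in these data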;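 further: cells exposed to compound for 20 h before luminescence read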
Target sequence (P30291 whole entry K328M): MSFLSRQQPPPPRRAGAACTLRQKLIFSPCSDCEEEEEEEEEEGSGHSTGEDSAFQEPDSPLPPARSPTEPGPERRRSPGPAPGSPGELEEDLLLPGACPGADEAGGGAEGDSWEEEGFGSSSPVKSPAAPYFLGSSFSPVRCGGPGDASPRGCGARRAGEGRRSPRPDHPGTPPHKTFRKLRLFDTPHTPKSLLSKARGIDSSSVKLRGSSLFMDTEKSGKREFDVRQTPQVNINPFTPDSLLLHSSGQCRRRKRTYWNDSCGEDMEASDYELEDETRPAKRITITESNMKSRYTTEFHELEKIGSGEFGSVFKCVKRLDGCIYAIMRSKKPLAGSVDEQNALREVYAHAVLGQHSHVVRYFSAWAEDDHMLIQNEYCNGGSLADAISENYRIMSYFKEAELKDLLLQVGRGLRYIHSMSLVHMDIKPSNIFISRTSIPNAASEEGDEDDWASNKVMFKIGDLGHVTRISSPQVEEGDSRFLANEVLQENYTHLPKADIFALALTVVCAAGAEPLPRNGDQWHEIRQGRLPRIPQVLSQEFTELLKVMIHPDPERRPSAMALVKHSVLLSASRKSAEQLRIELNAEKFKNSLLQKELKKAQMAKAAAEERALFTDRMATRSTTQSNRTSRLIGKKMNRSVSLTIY
DAX1 inh-2 = DAX1 (NR0B1) inhibitors, primary screen, cell-based, HEK293, Gal4-DAX1, luciferase luminescence; Nuclear receptor subfamily 0 group B member 1 (Homo sapiens), P51843; HEK293 Gal4-DAX1 luciferase reporter; inhibition, % at 6.75 µM; 340,000 compounds, 0.99% hits; AID 504766, 2011;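 active means inhibition above the mean over all tested compounds plus 3 SD, cut at about 4.2% in these data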;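 further: inhibition shows as a rise in luminescence from relieved DAX1 repression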
hgDAF-12 ag = H. glycines DAF-12 receptor agonists, primary screen, cell-based, luminescence, HEK293, GAL4 fusion, UAS-luciferase; HEK293 GAL4-hgDAF12 UAS-luciferase reporter, agonist luminescence; normalized to butyrate control; activation, % at 6.8 µM; 370,000 compounds, 1.8% hits; AID 687014, 2013;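 active means activation above a cutoff set at the mean of all screened compounds plus 3 SD, cut at about 10% in these data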
Of the large screens only hits and unclear results are named; the others gave an inactive call.

C#CC(C)OCC1CNC(=S)O1 (centres undefined)	none (no result: Wee1 degr inh)
Nc1ncccc1OCc1ccc(Br)cc1	hgDAF-12 ag 11
Nc1ccc2nc(SCC(=O)c3ccccc3)sc2c1	ssDAF12 agonist 1.3 (no result: Wee1 degr inh)
O=C(COC(=O)/C=C/c1ccc(Cl)cc1)NC1CC1	none (no result: Wee1 degr inh)
FC(F)(F)c1ccc(C2Nc3cccc4cccc(c34)N2)cc1	none
COc1cccc(NC(=O)Cn2nnc(C(=O)Nc3ccccc3)c2N)c1	none
O=S(=O)(Nc1nc2ccccc2s1)c1cnc(Cl)c(Br)c1	ssDAF12 agonist 1.0
CN1CCCCC(NC(=O)CCCl)C1=O (centres undefined)	none (no result: Wee1 degr inh, DAX1 inh-2)
CC(C)(C)c1[nH]nc2c1C(c1cccnc1)C(C#N)=C(N)O2 (centres undefined)	Wee1 degr inh 9.9
CC(NC(=O)Nc1ccccc1)C(c1cccs1)N1CCOCC1 (centres undefined)	none
CCn1cc(C2=NC(c3ccccc3)CO2)c2ccccc21 (centres undefined)	Wee1 degr inh 39
CC(C)c1ccc(NC(=O)CN(C)C2=NS(=O)(=O)c3ccccc32)cc1	none (no result: Wee1 degr inh)
C[C@]12CCC[C@H](O1)c1c(cc3c(c1O)C(=O)c1c(O)cc(O)cc1C3=O)O2	DAX1 inh-2 5.1 (no result: Wee1 degr inh)
C=CCn1c(=NC(=O)c2cccc(N3C(=O)CCC3=O)c2)sc2cccc(OC)c21	DAX1 inh-2 4.8
COc1cc2c(cc1NC(=O)COc1ccccc1OC)oc1ccccc12	none
O=C(CCc1ccccc1)Nc1ccccc1F	DAX1 inh-1 3.7, hgDAF-12 ag 12
COc1ccccc1NC(=S)NNC(=O)c1ccncc1	none
Cc1nc(/C(N)=N/OC(=O)c2c(-c3ccccc3Cl)noc2C)cs1	DAX1 inh-2 5.9
COc1ccc(N/C=C\C(=O)c2ccc3ccccc3c2)cc1	none (no result: Wee1 degr inh)
COC(=O)C1CN(Cc2ccc(OC)cc2)CCS(=O)(=O)N1Cc1cn(Cc2ccccc2)nn1 (centres undefined)	none (no result: Wee1 degr inh, DAX1 inh-2)
CC(C)c1nnc(NC(=O)c2cccc(NC(=O)C(F)(F)F)c2)s1	hgDAF-12 ag 12
O=C1C=CC(=O)N1c1ccc(Sc2ccc([N+](=O)[O-])cc2)cc1	Wee1 degr inh 16.1 (no result: hcDAF12 agonist, DAX1 inh-1, ssDAF12 agonist, DAX1 inh-2, hgDAF-12 ag)
Cc1cc(N2CCOCC2)ccc1/C=C\[N+](=O)[O-]	ssDAF12 agonist 16
C[C@H](CO)N1C[C@H](C)[C@@H](CN(C)C(=O)Nc2ccccc2)Oc2c(NS(=O)(=O)c3cccs3)cccc2C1=O	none (no result: Wee1 degr inh)
O=C(/C=C/c1ccco1)Nc1cccc(NC(=O)/C=C/c2ccco2)n1	hcDAF12 agonist 6.4, hgDAF-12 ag 11.4
NC(=O)C1CC2(C1)CC(C(N)=O)C2 (centres undefined)	none (no result: Wee1 degr inh, DAX1 inh-2)
CNc1cncc(-c2c(OC)cccc2OC)n1	none (no result: Wee1 degr inh, DAX1 inh-2)
CC(=O)Oc1ccc(/C=C2/Oc3ccccc3C2=O)cc1	DAX1 inh-2 5.3
Cc1ccc(S(=O)(=O)N2CCN(C(=O)CSc3ncn[nH]3)CC2)c(C)c1	none (no result: Wee1 degr inh)
O=C(O)C1=C[C@@H](c2ccc3c(c2)OCO3)C[C@@H](OCc2ccc(CO)cc2)O1	none
O=C(c1cccc([N+](=O)[O-])c1)c1cc2ccccc2o1	none
CCCCn1nnnc1C(c1cc2ccccc2o1)N(C)Cc1ccc(Cl)cc1 (centres undefined)	none (no result: Wee1 degr inh, DAX1 inh-2)
Cc1nnc2n(c1=O)N=C(c1ccc(Cl)cc1)CS2	hcDAF12 agonist 6.0
Cn1nnc2cc(C(=O)Nc3ccccc3)ccc21	ssDAF12 agonist 0.9, hgDAF-12 ag 11
